# The full data set covers some 8,800 targets. This sample favours those with a hit. About 0.5% of all pairs of compound and target were hits. A number with no mark means an inactive call.
# What was measured:
# Assay in all cases: log2 fold change, soluble protein after heating vs DMSO (PISA); higher = thermal stabilisation; K562 lysate, 10 uM; active = over 0.2 and 3.5 SD of the protein, either way, in both replicates (recomputed)
# erlotinib = compound: C#Cc1cccc(Nc2ncnc3cc(OCCOC)c(OCCOC)cc23)c1 [erlotinib]
# Method in brief: (§1)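 Soluble protein was defined as the supernatant remaining after 21,000xg for 90 min, following pooling of heated aliquots and adjustment to 0.5% NP-40 at 4°C. Before that, crude K562 extract at 1 mg/mL protein in PBS pH 7.4 with 1 mM MgCl2 was treated with 10 μM compound for 30 min and heated for 3 min across 48°C-58°C. Quantification used TMTpro 16plex LC-MS/MS with channel sums equalised, and values are log-two fold changes in thermal stability relative to solvent controls from duplicates.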
# [1] = compound: C/C(=N\NC(=O)C1=CC(=CC=C1)S(=O)(=O)N2CCOCC2)/C3=C(C=CC(=C3)Cl)O
# Method in brief: as §1
# [2] = compound: C1=CC(=CC=C1C2=NC3=C(N2)C=C(C=C3)C(=O)N)OC4=CC=C(C=C4)Cl
# Method in brief: as §1
# [3] = compound: C1=CC2=C(C=CC(=C2)/C=C\3/C(=O)NC(=NCC4=CC=CS4)S3)N=C1
# Method in brief: as §1
# [4] = compound: C1=CC2=NC=CN=C2C=C1/C=C/3\C(=O)NC(=O)S3
# Method in brief: as §1
# [5] = compound: C1=CC=C(C=C1)C2=NC(=C(N2)C3=CC=NC=C3)C4=CC(=C(C=C4)Cl)O
# Method in brief: as §1
# [6] = compound: C1=CC=C2C(=C1)C3=NNC4=CC=CC(=C43)C2=O
# Method in brief: as §1
# [7] = compound: C1CCN(C1)C(=O)NC2=CC=CC(=C2)NC3=NC=C(C(=N3)NCCC4=CN=CN4)Br
# Method in brief: as §1
# [8] = compound: C1CN(CCC1(CC2=CC=C(C=C2)Cl)N)C3=NC=NC4=C3C=CN4
# Method in brief: as §1
# IRAK-1-4 Inhibitor I = compound: C1COCCN1CCN2C3=CC=CC=C3N=C2NC(=O)C4=CC(=CC=C4)[N+](=O)[O-] [IRAK-1-4 Inhibitor I]
# Method in brief: as §1
# ibrutinib = compound: C=CC(=O)N1CCC[C@@H](n2nc(-c3ccc(Oc4ccccc4)cc3)c3c(N)ncnc32)C1 [ibrutinib]
# Method in brief: as §1
# [9] = compound: CC(=O)c1cnc2ccc(-c3cc(Cl)c(O)c(Cl)c3)nc2c1N[C@H]1CC[C@H](CN(C)C)CC1
# Method in brief: as §1
# ralimetinib = compound: CC(C)(C)Cn1c(N)nc2ccc(-c3[nH]c(C(C)(C)C)nc3-c3ccc(F)cc3)nc21 [ralimetinib]
# Method in brief: as §1
# [10] = compound: CC(C)(O)CC(=O)NCCn1ccc2ncnc(Nc3ccc(Oc4cccc(C(F)(F)F)c4)c(Cl)c3)c21
# Method in brief: as §1
# [11] = compound: CC(C)C1=C2N=C(C=C(N2N=C1)NCC3=CC=CC=C3)NCCCCCCN
# Method in brief: as §1
# [12] = compound: CC1=C(C(CC(=O)N1)C2=CC=C(C=C2)C(F)(F)F)C(=O)NC3=C(C=C4C(=C3)C=NN4)F
# Method in brief: as §1
# [13] = compound: CC1=C(C2=C(C=C1)C(=O)C3=CC=CC=C3N2CCCN)C
# Method in brief: as §1
# [14] = compound: CC1=C(C=C(C=C1)NC(=O)C2=CC(=CC=C2)C(C)(C)C#N)NC3=CC4=C(C=C3)N=CN(C4=O)C
# Method in brief: as §1
# [15] = compound: CC1=C(C=C(C=C1)NC(=O)C2=CC(=CC=C2)N(C)C)NC(=O)C3=CC=C(C=C3)O
# Method in brief: as §1
# [16] = compound: CC1=CC=C(C=C1)SC2=C3C=C(SC3=CN=C2)C(=O)N
# Method in brief: as §1
# Sequence of UniProt P04083 (P04083 whole entry, looked up): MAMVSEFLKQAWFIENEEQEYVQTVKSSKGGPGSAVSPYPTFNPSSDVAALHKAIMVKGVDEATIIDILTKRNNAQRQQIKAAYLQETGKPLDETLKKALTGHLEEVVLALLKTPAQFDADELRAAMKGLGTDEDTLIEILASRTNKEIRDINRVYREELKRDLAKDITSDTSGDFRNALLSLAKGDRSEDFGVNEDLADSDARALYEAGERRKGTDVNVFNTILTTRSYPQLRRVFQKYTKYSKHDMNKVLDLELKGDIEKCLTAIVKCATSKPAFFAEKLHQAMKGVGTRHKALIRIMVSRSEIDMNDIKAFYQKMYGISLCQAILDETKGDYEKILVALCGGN
# Sequence of UniProt P24752 (P24752 whole entry, looked up): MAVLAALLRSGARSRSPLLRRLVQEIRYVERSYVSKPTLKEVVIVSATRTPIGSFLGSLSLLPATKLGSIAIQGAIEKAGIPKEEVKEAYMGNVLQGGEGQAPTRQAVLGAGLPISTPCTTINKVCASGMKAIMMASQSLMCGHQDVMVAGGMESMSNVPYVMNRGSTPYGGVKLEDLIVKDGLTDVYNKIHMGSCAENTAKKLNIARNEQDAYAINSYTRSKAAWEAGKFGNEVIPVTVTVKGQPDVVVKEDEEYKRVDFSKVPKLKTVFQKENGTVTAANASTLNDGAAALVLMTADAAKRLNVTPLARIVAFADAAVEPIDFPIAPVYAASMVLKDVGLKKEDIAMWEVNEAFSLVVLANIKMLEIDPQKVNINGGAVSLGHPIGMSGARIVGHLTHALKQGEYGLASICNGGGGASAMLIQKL
# Sequence of UniProt Q16186 (Q16186 whole entry, looked up): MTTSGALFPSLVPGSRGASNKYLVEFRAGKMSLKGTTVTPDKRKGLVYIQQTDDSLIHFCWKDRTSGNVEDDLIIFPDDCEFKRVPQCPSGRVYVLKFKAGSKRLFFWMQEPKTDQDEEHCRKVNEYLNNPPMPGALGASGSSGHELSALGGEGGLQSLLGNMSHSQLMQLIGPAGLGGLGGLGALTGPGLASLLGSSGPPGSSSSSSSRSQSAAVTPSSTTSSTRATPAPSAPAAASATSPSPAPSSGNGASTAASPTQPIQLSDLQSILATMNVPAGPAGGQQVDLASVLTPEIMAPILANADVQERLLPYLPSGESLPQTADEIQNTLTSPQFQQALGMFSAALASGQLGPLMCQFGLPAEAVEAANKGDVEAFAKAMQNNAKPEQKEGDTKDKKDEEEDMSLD
# Sequence of UniProt P35573 (P35573 whole entry, looked up): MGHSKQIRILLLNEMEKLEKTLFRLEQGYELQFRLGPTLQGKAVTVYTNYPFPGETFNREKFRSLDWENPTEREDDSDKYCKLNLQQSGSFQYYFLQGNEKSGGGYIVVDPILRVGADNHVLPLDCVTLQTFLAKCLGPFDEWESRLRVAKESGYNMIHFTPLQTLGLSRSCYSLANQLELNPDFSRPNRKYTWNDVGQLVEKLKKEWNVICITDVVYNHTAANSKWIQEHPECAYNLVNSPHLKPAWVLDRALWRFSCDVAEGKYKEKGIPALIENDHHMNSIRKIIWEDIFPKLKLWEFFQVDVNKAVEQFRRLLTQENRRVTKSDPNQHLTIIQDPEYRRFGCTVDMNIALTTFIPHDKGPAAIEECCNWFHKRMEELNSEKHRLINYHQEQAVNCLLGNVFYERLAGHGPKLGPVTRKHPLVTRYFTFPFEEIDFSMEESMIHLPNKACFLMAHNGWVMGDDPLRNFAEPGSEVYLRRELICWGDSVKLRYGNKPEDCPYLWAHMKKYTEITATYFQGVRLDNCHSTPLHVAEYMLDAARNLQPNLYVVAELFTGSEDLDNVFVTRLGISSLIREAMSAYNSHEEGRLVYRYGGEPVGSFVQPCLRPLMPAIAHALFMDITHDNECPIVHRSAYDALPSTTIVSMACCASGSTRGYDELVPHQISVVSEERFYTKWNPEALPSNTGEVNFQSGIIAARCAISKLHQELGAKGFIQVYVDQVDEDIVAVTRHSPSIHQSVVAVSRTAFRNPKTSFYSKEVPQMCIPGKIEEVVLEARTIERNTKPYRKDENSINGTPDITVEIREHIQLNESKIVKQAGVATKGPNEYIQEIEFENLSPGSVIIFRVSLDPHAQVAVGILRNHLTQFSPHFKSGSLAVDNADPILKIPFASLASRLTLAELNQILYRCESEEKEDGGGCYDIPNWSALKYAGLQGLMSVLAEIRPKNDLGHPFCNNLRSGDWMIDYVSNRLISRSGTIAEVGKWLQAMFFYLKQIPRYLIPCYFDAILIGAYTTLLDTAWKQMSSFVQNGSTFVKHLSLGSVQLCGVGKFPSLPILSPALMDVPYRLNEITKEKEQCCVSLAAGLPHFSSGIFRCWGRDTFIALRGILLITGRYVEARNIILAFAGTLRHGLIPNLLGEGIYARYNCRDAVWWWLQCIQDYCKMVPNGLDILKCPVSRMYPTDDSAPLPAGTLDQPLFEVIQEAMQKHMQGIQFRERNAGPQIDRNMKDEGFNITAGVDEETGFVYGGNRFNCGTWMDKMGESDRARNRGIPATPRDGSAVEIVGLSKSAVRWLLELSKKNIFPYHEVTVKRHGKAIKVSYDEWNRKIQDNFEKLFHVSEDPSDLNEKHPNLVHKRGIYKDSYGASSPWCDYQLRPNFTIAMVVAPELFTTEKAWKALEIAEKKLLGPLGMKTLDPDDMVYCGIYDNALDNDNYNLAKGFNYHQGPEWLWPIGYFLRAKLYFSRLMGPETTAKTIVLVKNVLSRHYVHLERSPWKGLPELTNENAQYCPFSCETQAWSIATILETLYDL
# Sequence of UniProt P27144 (P27144 whole entry, looked up): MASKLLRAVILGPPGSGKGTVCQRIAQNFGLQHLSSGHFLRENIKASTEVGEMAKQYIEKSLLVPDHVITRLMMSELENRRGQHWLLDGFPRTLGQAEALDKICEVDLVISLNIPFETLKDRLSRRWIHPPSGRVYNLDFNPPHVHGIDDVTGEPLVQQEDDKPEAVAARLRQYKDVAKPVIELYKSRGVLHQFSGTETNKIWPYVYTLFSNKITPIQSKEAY
# Sequence of UniProt Q5T5U3 (Q5T5U3 whole entry, looked up): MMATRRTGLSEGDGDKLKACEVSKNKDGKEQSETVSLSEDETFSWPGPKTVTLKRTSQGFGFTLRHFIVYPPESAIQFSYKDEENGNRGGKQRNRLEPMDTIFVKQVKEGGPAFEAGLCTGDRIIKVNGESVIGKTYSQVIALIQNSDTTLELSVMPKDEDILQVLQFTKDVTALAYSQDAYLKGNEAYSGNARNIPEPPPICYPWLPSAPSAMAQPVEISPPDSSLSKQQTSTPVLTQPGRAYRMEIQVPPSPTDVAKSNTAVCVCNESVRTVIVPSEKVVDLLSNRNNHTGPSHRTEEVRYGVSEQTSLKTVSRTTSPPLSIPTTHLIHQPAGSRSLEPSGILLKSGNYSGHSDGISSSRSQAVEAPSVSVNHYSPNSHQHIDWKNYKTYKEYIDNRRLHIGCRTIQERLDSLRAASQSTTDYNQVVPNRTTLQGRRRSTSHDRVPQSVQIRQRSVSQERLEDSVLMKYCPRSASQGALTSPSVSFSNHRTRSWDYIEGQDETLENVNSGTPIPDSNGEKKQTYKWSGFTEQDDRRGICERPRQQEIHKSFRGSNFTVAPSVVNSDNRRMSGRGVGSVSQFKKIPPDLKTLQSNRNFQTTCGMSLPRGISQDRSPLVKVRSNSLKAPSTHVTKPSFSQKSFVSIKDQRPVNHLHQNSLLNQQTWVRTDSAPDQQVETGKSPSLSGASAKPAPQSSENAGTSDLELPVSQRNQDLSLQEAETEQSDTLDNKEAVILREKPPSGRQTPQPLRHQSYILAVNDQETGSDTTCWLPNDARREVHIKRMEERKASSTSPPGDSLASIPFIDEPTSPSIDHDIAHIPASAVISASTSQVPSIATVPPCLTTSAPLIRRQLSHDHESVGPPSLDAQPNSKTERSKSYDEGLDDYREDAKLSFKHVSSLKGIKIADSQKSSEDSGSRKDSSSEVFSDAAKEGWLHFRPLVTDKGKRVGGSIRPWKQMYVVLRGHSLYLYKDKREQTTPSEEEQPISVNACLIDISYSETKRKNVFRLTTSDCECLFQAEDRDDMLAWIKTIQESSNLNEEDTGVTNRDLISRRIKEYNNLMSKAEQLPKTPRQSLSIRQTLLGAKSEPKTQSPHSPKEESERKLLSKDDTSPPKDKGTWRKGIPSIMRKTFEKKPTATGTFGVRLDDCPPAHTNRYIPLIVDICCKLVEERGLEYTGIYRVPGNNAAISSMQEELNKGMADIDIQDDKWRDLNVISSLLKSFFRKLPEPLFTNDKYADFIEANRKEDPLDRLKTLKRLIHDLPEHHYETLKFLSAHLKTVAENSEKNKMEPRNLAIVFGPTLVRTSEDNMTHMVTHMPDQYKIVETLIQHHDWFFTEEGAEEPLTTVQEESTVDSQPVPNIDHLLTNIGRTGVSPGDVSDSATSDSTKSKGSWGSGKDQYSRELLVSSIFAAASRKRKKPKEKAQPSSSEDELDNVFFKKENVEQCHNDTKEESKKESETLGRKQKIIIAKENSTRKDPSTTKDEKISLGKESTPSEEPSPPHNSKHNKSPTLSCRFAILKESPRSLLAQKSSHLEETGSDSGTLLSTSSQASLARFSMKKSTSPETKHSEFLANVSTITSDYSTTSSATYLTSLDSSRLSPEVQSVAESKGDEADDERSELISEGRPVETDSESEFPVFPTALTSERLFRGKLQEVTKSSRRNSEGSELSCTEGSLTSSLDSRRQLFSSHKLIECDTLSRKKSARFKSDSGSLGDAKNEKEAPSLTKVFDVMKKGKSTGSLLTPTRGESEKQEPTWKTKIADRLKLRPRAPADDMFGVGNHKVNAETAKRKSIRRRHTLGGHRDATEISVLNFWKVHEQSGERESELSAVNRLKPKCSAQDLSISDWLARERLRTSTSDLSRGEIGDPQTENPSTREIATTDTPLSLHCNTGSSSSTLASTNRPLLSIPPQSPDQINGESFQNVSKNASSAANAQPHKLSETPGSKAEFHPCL
# Sequence of UniProt P07311 (P07311 whole entry, looked up): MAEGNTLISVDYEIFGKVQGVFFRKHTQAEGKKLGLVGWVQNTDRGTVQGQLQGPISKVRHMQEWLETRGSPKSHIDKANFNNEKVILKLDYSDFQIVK
Target,log2 fold change (erlotinib),log2 fold change [1],log2 fold change [2],log2 fold change [3],log2 fold change [4],log2 fold change [5],log2 fold change [6],log2 fold change [7],log2 fold change [8],log2 fold change (IRAK-1-4 Inhibitor I),log2 fold change (ibrutinib),log2 fold change [9],log2 fold change (ralimetinib),log2 fold change [10],log2 fold change [11],log2 fold change [12],log2 fold change [13],log2 fold change [14],log2 fold change [15],log2 fold change [16]
ACYP1 (UniProt P07311),-0.032,0.028,-0.007,-0.02,-0.008,-0.017,-0.01,0.024,-0.004,0.013,0.056,0.027,0,-0.024,-0.011,-0.021,0.015,-0.013,-0.024,0.021
ALDH18A1 (UniProt P54886),0.029,-0.039,-0.017,0.02,-0.015,-0.016,-0.025,-0.022,0.001,-0.006,0.006,0.007,0.021,-0.015,-0.001,-0.02,0.001,0.022,0.016,-0.018
ARMCX3 (UniProt Q9UH62),0.023,-0.02,-0.005,0.009,0.033,-0.005,-0.043,-0.016,0.064,0.03,-0.073,-0.027,0.006,0.013,-0.042,-0.053,-0.029,0.004,0.039,0
ABHD16A (UniProt O95870),-0.009,-0.047,0.03,0.046,-0.042,0.015,-0.016,0.014,0.064,-0.006,-0.01,0.004,0.029,0.018,0.027,-0.022,0.03,-0.031,-0.077,-0.011
ACAA1 (UniProt P09110),0.03,-0.455,0.041,0.015,0.03,-0.036,0.016,0.014,-0.024,-0.006,0.046,-0.012,-0.054,-0.003,0,-0.02,-0.016,0.044,0.001,-0.007
ARHGAP6 (UniProt O43182),0.013,-0.145,-0.04,0.061,0.07,0.041,-0.005,-0.016,0.037,0.015,0.081,-0.008,-0.018,-0.038,-0.017,0.101,-0.007,0.002,0.01,-0.018
AGL (UniProt P35573),0.007,0.002,0.003,-0.021,-0.01,0.008,-0.035,-0.017,-0.006,0.001,-0.007,0.01,0.048,0.018,-0.006,-0.004,0.021,-0.017,0,0.027
ABL2 (UniProt P42684),-0.046,0.068,0.053,-0.014,-0.013,0.045,-0.003,-0.065,-0.141,-0.068,0.586 (active),0.078,0.005,0.002,0.002,-0.057,-0.112,0.154,0.093,-0.046
ARHGAP21 (UniProt Q5T5U3),-0.013,-0.182,-0.025,-0.098,-0.214,-0.018,-0.137,-0.118,-0.018,0.056,0.016,0.047,0.017,-0.047,0.022,0.077,-0.053,0.062,0.052,-0.015
ANXA2 isoform 2 (UniProt P07355),-0.009,0.041,0.023,-0.003,0.003,0.004,0.025,-0.006,-0.001,-0.01,-0.013,0.012,-0.009,0.033,-0.01,0.006,0.048,-0.024,-0.01,0.013
ANXA1 (UniProt P04083),-0.012,0.013,0.015,0.014,-0.009,-0.008,-0.021,0.003,0.016,-0.013,-0.001,0.007,-0.003,0.007,0.005,-0.01,0.03,-0.024,0.025,-0.003
ACIN1 isoform 5 (UniProt Q9UKV3),-0.011,-0.025,-0.023,-0.028,-0.037,0.001,-0.001,-0.006,-0.007,-0.006,-0.004,-0.015,-0.011,-0.028,-0.021,-0.024,-0.001,-0.042,0.003,-0.016
ABI1 isoform 9 (UniProt Q8IZP0),-0.014,-0.003,0.025,0.01,-0.007,0.009,-0.014,0.006,0.004,-0.021,0.034,0.023,-0.031,-0.005,0.031,-0.02,-0.008,0.024,-0.012,0.003
ACAT1 (UniProt P24752),0.011,0.006,-0.015,0.015,0.017,-0.002,-0.007,-0.028,0.015,0.017,0.002,0.005,0.003,0.002,-0.002,0.001,0.034,-0.013,-0.007,0.015
ADRM1 (UniProt Q16186),0.007,-0.006,0.007,-0.026,-0.016,0.018,-0.088,0.012,0.007,0.026,0.005,-0.009,0.027,-0.007,0.026,-0.028,-0.011,0.019,0.012,-0.01
AK4 (UniProt P27144),-0.024,0.024,-0.024,-0.01,-0.01,0.015,0.015,0.036,0.02,-0.002,0.06,-0.019,-0.036,-0.016,-0.008,0.021,-0.005,0.012,0.022,-0.017

# — the supplement of paper PMC10849652
